40 compounds from PubChem BioAssay (NCATS) can be followed below.

Inconclusive results are not listed. The source made the active and inactive calls. The call rests on the fitted dose curve; in most records, active means well fitted inhibition curve with a large enough effect; inconclusive means small, poorly fitted or top-dose-only effect; inactive means flat fitted curve, though single readings scatter.
On the % scale 0 is the no-effect control and ±100 the full control effect.

Sequence of Calcium and integrin-binding protein 1 (Homo sapiens) (Q99828 whole entry, looked up): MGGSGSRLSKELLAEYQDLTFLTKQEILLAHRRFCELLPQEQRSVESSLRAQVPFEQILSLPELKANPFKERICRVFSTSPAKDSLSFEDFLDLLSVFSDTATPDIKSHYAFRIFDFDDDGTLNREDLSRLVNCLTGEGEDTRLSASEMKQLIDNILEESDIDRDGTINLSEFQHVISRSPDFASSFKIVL

This assay concerns the target Calcium and integrin-binding protein 1 (Homo sapiens) (UniProt Q99828). Nature of the assay: Primary qHTS for Identification of Calcium Integrin Binding Protein 1 (CIB1) Competitor (AID 1508620). Further: top concentration of the series differs between compounds. The settings on record: CIB1-GST / FITC-alphaIIb peptide fluorescence polarization; series mostly up to 114 µM; activity change, negative = inhibition: at the top concentration. The essentials: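 Fluorescence polarization competition: GST-tagged CIB1 (1 uM final) preincubated with compound 15 min at room temperature, then FITC-labelled alphaIIb peptide (100 nM final) added. After 15 min at room temperature, polarization read at Ex 480/Em 540.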
A general note: qHTS replaces the single test concentration by a dilution series.
As for `O=C(CN1C(=O)N/C(=C\c2cccn2-c2cccc(C(=O)O)c2)C1=O)Nc1cccc(Cl)c1`, the “activity change, negative = inhibition” value was 1.99% (inactive).

Turning to `COc1cccc(-c2nnc3n2N=C(c2ccc(OC)cc2OC)CS3)c1`, the “activity change, negative = inhibition” value was -1.16% (inactive).

`O=C(OCC#CCSc1nnc(-c2ccc3ccccc3c2)o1)c1ccc(F)c(F)c1`: the “activity change, negative = inhibition” value was 1.42% (inactive).

Take `CC(C)(C)Cc1nnc(NC(=O)CSc2ccccc2)s1`: the “activity change, negative = inhibition” value was 1.62% (inactive).

With `FC(F)(F)c1ccccc1-c1nc(NCc2ccc(-c3ccc(Cl)c(Cl)c3)cc2)c2ccccc2n1`, the “activity change, negative = inhibition” value was 2.96% (inactive).

Regarding `O=S(=O)(Nc1nccs1)c1ccc(NCc2ccccc2O)cc1`, the “activity change, negative = inhibition” value was -11% (inactive).

In the case of `Cc1nnc(-c2cnn(C)c2N)n1CCCc1cccnc1`, the “activity change, negative = inhibition” value was 7.75% (inactive).

With `CC(C)c1ccccc1-c1ncc(F)c(NCc2ccc(-c3ccn[nH]3)cc2)n1`, the “activity change, negative = inhibition” value was -4.7% (inactive).

In the case of `Cc1ccc(NS(=O)(=O)c2cc3c(cc2N(C)C)NC(=O)CC3)cc1C`, the “activity change, negative = inhibition” value was 2.77% (inactive).

With `CC(Nc1nc(-c2ccccc2C(F)(F)F)nc2ccccc12)c1ccc(-c2ccccc2)cc1` (stereo not given), the “activity change, negative = inhibition” value was -3.47% (inactive).

As to `CC(=O)N1CCN(C(=S)Nc2cc(C)ccn2)CC1`, the “activity change, negative = inhibition” value is -6.92% (inactive).

In the case of `Cc1cc(NC(=S)N2CCN(c3cccc(C(F)(F)F)c3)CC2)nc2ccccc12`, the “activity change, negative = inhibition” value was 0.0159% (inactive).

In the case of `COc1ccccc1-c1nnc2n1N=C(c1ccc(OC(F)F)c(OCC3CC3)c1)CS2`, the “activity change, negative = inhibition” value was 1.36% (inactive).

Regarding `COc1ccc(C2=Nn3c(nnc3-c3ccc(OC)cc3OC)SC2)c(OC)c1`, the “activity change, negative = inhibition” value is -0.296% (inactive).

For `Cc1ccc(OCCn2c(CCNC(=O)C3CCC3)nc3ccccc32)cc1`, the “activity change, negative = inhibition” value was -4.31% (inactive).

For `Cc1ccc(NC(=O)Nc2nnc(-c3ccncc3)s2)cc1C`, the “activity change, negative = inhibition” value is -3.68% (inactive).

On to `COc1ccc(C2=Nn3c(nnc3-c3cccc(OC)c3OC)SC2)cc1`, for which the “activity change, negative = inhibition” value was -2.01% (inactive).

Take `O=C(Nc1nc(Nc2cc(F)cc(F)c2)nc(NC2CCCC2)n1)OCc1ccccc1`: the “activity change, negative = inhibition” value was -2.55% (inactive).

As for `O=C(Nc1ncc(Cc2ccc(C(F)(F)F)cc2)s1)c1ccco1`, the “activity change, negative = inhibition” value is -2.65% (inactive).

For `OCc1ccnc(NC(=S)N2CCN(c3cccc(C(F)(F)F)c3)CC2)c1`, the “activity change, negative = inhibition” value was -0.577% (inactive).

As for `CC1(C)CC2CC(C)(CN2S(=O)(=O)c2ccc(C(=O)Nc3cccc(S(=O)(=O)N4CCOCC4)c3)cc2)C1` (stereo not given), the “activity change, negative = inhibition” value is 8.98% (inactive).

For the compound `COc1ccc(C2=Nn3c(nnc3-c3ccccc3F)SC2)cc1OCC1CC1`, the “activity change, negative = inhibition” value was 4.62% (inactive).

On to `COc1ccc(-c2nc3ccccc3c(=O)n2Cc2ccco2)cc1COc1ccc(NC(C)=O)cc1`, for which the “activity change, negative = inhibition” value is -10.3% (inactive).

Take `Cc1c(P(=S)(c2ccccc2)c2ccccc2)[n+]2ccccc2n1CCCCCc1ccccc1`: the “activity change, negative = inhibition” value is -9.46% (inactive).

Turning to `Cc1ccc(N[S+](=O)([O-])c2cc3c(cc2Cl)NC(=O)CO3)cc1Br`, the “activity change, negative = inhibition” value is -5.18% (inactive).

As for `Cc1sc(NC(=O)Cc2ccc3c(c2)OCO3)nc1-c1ccc2c(c1)CCN2C(=O)c1ccccc1C(F)(F)F`, the “activity change, negative = inhibition” value is 8.96% (inactive).

As to `NC(=O)C1CCN(c2nc(-c3ccc(N4CCCCC4)nc3)cs2)CC1`, the “activity change, negative = inhibition” value was -14.5% (inactive).

Turning to `Cc1cccc(Cn2ncc3c4sc(C)cc4n(C)c3c2=O)c1`, the “activity change, negative = inhibition” value was 2.65% (inactive).

Take `Cc1ccc(-c2ccc(=O)n(CCNC(C)c3ccco3)n2)cc1` (stereo not given): the “activity change, negative = inhibition” value was -11.7% (inactive).

With `NC1CCN(c2nc(-c3ccc(Br)cc3)cs2)CC1`, the “activity change, negative = inhibition” value is -7.35% (inactive).

Regarding `Cc1cc(C)n2ncc(C(=O)Nc3ccc(C#N)cc3)c2n1`, the “activity change, negative = inhibition” value is 5.01% (inactive).

As for `CC(=O)N1CCN(c2ccc(NS(=O)(=O)c3ccc4c(c3)CC(=O)N4)cc2)CC1`, the “activity change, negative = inhibition” value is -18% [at 228 µM] (inactive).

`NC(=O)C1CCN(c2nc(-c3ccc([N+](=O)[O-])cc3)cs2)CC1`: the “activity change, negative = inhibition” value was 9.56% (inactive).

`Cn1c2cc(B(O)O)sc2c2cnn(Cc3c(F)cccc3F)c(=O)c21`: the “activity change, negative = inhibition” value was -11.8% (inactive).

Turning to `O=C1CCCC2=C1C(c1[nH]ncc1Cl)NC(=NCc1cccs1)N2` (stereo not given), the “activity change, negative = inhibition” value is -2.05% (inactive).

Turning to `Cc1cc(NS(=O)(=O)c2ccc(NC(=O)Cc3cccc(Cl)c3)cc2)no1`, the “activity change, negative = inhibition” value is -13.8% (inactive).

Regarding `CC(C)(C#CCSc1nnc(-c2cccc3ccccc23)o1)OC(=O)c1ccc(F)cc1`, the “activity change, negative = inhibition” value is 4.6% (inactive).

As to `Cc1ccc(NC(=O)CN2C(=O)N/C(=C\c3ccco3)C2=O)cc1`, the “activity change, negative = inhibition” value is -21.6% (inactive).

Turning to `Cn1nnnc1Sc1ncnc2scc(-c3ccc([N+](=O)[O-])cc3)c12`, the “activity change, negative = inhibition” value is -17.5% (inactive).

For the compound `O=C(Nc1cccc2nn(-c3ccc(F)cc3)cc12)c1ccccn1`, the “activity change, negative = inhibition” value is -0.135% (inactive).
